Assay outcomes deposited in PubChem BioAssay by National Center for Advancing Translational Sciences (NCATS).
Luc counter = Counterscreen for Luciferase (Kinase-Glo TM) Inhibition; Kinase-Glo luciferase, ATP luminescence, 8 min; Potency, µM (doses to about 38.3 µM), usual class: inhibitors; 200,000 tested, 0.28% active; note: nearly all actives have a fitted effect of over 60% in size
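Compounds were added to a substrate mix at pH 7.2 (50 mM imidazole, 10 uM ATP, within the enzyme's linear range), followed by Kinase-Glo detection reagent; luminescence was measured after 8 minutes at ambient temperature.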
Rab9 promoter act = qHTS Assay for Rab9 Promoter Activators. Huh7 Rab9 promoter-luciferase reporter, luminescence, 24 h. Potency, µM (top dose mostly 9.22 µM), usual class: activators. 320,000 tested, 2.8% active; note: nearly all actives have a fitted effect of over 60% in size
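Huh7 cells stably carrying Rab9 promoter–luciferase reporter, plated 1500 cells/well, compound added after 2 h and incubated 24 h at 37 °C; luciferase luminescence then read after 10 min with detection reagent.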
ELG1 genotox = qHTS screen for small molecules that induce genotoxicity in human embryonic kidney (HEK293T) cells expressing luciferase-tagged ELG1 | HEK293T ELG1-luciferase reporter, luminescence, 16 h | Potency, µM (highest dose often 46 µM), actives largely listed as activators | 330,000 tested, 1.3% active; note: nearly all actives have a fitted effect of over 60% in size
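16 hr compound incubation (37 °C, 5% CO2) of HEK293T cells carrying luciferase-tagged ELG1; luciferase then measured by ONE-Glo luminescence after 30 min at RT.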
SMN2 splice enh = qHTS Assay for Enhancers of SMN2 Splice Variant Expression | AID 1458, 2008 | 210,000 tested, 2.8% active | HEK293 SMN2-luciferase splicing reporter, luminescence, 30-36 h | Potency, µM (series often up to 46.1 µM), most hits filed as activators; note: nearly all actives have a fitted effect of over 55% in size
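HEK293 cells carry an SMN2 minigene-luciferase reporter in which exon 7 inclusion puts luciferase in frame. Cells were seeded at 2000 cells/well, attached for 10-12 hours, then exposed to compounds for 30-36 hours at 37C before ONE-Glo luminescence.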
FLuc counter = qHTS profiling assay for firefly luciferase inhibitor/activator using purifed enzyme and Km concentrations of substrates (counterscreen for miR-21 project). purified FLuc, Km substrates, luminescence inhibition. Potency, µM (doses to about 57.5 µM), most hits filed as inhibitors. 360,000 tested, 6.9% active. AID 588342, 2011; note: nearly all actives have a fitted effect of over 55% in size
Target sequence (P08659 whole entry, looked up): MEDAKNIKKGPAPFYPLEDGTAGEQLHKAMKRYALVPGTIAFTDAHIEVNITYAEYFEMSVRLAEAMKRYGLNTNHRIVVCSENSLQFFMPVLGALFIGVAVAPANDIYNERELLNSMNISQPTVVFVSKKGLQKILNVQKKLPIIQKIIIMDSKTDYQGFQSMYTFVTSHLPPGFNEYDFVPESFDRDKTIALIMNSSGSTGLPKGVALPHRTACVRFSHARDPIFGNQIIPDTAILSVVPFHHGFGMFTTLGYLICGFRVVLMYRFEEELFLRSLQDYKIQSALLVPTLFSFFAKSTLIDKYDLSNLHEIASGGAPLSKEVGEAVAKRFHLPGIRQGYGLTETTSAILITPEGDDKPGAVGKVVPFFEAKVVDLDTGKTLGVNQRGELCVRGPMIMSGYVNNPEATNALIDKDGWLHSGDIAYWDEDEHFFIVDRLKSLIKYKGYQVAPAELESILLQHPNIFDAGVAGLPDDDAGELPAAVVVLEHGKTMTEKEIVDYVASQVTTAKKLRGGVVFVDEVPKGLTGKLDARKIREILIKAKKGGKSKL
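Biochemical qHTS of compounds, final roughly 60 µM downward over six points, against 10 nM purified firefly luciferase using Km concentrations of substrates (10 uM D-luciferin, 10 uM ATP) in Tris acetate pH 7.5 buffer; luminescence output.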
NPC1 promoter act = qHTS Assay for NPC1 Promoter Activators; Huh7 NPC1 promoter luciferase reporter, 24 h; Potency, µM (top dose mostly 9.22 µM), usual class: activators; 320,000 tested, 2.4% active; note: nearly all actives have a fitted effect of over 60% in size
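Huh7 cells stably carrying NPC1 promoter–luciferase, plated in Opti-MEM with 10% FBS for 2 h, were exposed to compound in DMSO for 24 h at 37 °C; luciferase reagent was added for 10 min and luminescence read.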
Hits are given with their value; [ ] = remark or other dose. Only some compounds are listed: those with a hit (about 7.4% of all), similar ones and a draw of the others. Calls come from the whole dose curve; as a rule, active = well fitted curve in the direction sought with a large enough effect; inconclusive = small, poorly fitted or top-dose-only effect, or another doubt; inactive = no such curve, though single readings can be large; an effect the other way counts as inactive or inconclusive.

How did CCOC(=O)CNC(=O)CSc1ncnc2c1nnn2-c1ccc(F)cc1 do in these assays?
Luc counter: inactive; Rab9 promoter act: inactive; ELG1 genotox: inactive; SMN2 splice enh: inactive; FLuc counter: inconclusive; NPC1 promoter act: inactive

How did COc1ccc(NC(=O)c2ccc3nccnc3c2)cc1 do in these assays?
Luc counter: inactive; Rab9 promoter act: 2µM; ELG1 genotox: inconclusive; SMN2 splice enh: 13µM; FLuc counter: 27µM; NPC1 promoter act: 4µM

How did COc1ccc(C(=O)c2cnc(/N=C/N(C)C)s2)cc1 do in these assays?
Luc counter: inactive; Rab9 promoter act: inactive; ELG1 genotox: inactive; SMN2 splice enh: inconclusive; FLuc counter: inconclusive; NPC1 promoter act: inactive

What do the screens show for `Cc1ccc2nc(SCC(=O)Nc3ccc(C#N)cc3)[nH]c2c1`?
SMN2 splice enh: inactive; FLuc counter: inactive

What do the screens show for `Cc1ccc(NC(=O)c2cc(C)n(-c3cccc(C)c3)c2C)cc1`?
Luc counter: inactive; Rab9 promoter act: inconclusive; ELG1 genotox: inconclusive; SMN2 splice enh: inactive; FLuc counter: 1.5µM; NPC1 promoter act: inactive

Results for CCc1ccc(C(=O)CSc2nnc(C3CC3)n2C2CC2)cc1 ?
Rab9 promoter act: inactive; ELG1 genotox: inactive; NPC1 promoter act: inactive

What do the screens show for `O=C1C=C(Nc2ccccc2)c2ccccc2C1=O`?
Luc counter: inactive; Rab9 promoter act: inactive; ELG1 genotox: inactive; SMN2 splice enh: inactive; FLuc counter: inconclusive; NPC1 promoter act: inactive

Results for C=CCn1c(N)c(C(=O)Nc2ccc(C)cc2)sc1=S ?
Luc counter: inactive; Rab9 promoter act: 2.82µM; ELG1 genotox: inconclusive; SMN2 splice enh: inactive; FLuc counter: 1.2µM; NPC1 promoter act: inconclusive

What do the screens show for `CCSc1nnc(NC(=O)c2cccc(OCc3c(C)noc3C)c2)s1`?
Luc counter: inactive; Rab9 promoter act: inactive; ELG1 genotox: inactive; SMN2 splice enh: inactive; FLuc counter: inconclusive; NPC1 promoter act: inactive

How did COc1ccc(C(=O)NCCc2csc(-c3ccc(Cl)cc3)n2)cc1 do in these assays?
FLuc counter: 12µM

Results for COc1cccc(C(=O)Nc2ccccc2C(=O)OCc2cc(=O)n3c4c(sc3n2)CCCC4)c1 ?
FLuc counter: inactive

Results for O=C(COc1ccccc1)NCCSc1ccccc1 ?
Luc counter: inactive; Rab9 promoter act: inactive; ELG1 genotox: 20.6µM; SMN2 splice enh: inactive; FLuc counter: 26.9µM; NPC1 promoter act: inconclusive

Results for COc1ccc2oc(=O)c(C(=O)NC3CCCCCC3)cc2c1 ?
Rab9 promoter act: inactive; ELG1 genotox: inconclusive; FLuc counter: 15µM; NPC1 promoter act: inactive

Results for CCOc1ccc(-c2nnc(NC3=NCCCCC3)o2)cc1 ?
Luc counter: inactive; Rab9 promoter act: 1.6µM; ELG1 genotox: 2.3µM; SMN2 splice enh: 13µM; FLuc counter: 4.8µM; NPC1 promoter act: inconclusive

What do the screens show for `C=CCNC(=O)c1ccc(NC(=O)C2=CSCCO2)cc1`?
Rab9 promoter act: 0.79µM; ELG1 genotox: inconclusive; FLuc counter: 12µM; NPC1 promoter act: 0.89µM

What do the screens show for `Cc1ccccc1-c1cc(-c2ccccc2O)n[nH]1`?
Luc counter: inactive; Rab9 promoter act: 3.2µM; ELG1 genotox: inconclusive; SMN2 splice enh: 25µM; FLuc counter: inconclusive; NPC1 promoter act: inactive

Results for CCCCCc1ccc(-c2cn(Cc3cccc(OC)c3)nn2)cc1 ?
Rab9 promoter act: inactive; ELG1 genotox: inactive; FLuc counter: inconclusive; NPC1 promoter act: inactive

What do the screens show for `C#CCn1c(=NC(=O)c2cc(-c3cccs3)nc3ccccc23)sc2cc(S(N)(=O)=O)ccc21`?
Luc counter: inactive; Rab9 promoter act: inactive; ELG1 genotox: inactive; SMN2 splice enh: inactive; FLuc counter: inactive; NPC1 promoter act: inactive

How did COc1ccc2oc(C(=O)NCCC(C)C)c(C)c2c1 do in these assays?
Luc counter: inactive; Rab9 promoter act: inconclusive; ELG1 genotox: inconclusive; SMN2 splice enh: 11µM; FLuc counter: 3.4µM; NPC1 promoter act: 3.2µM

Results for Oc1[nH]c2ccccc2c1N=Nc1ccc(F)cc1 ?
Luc counter: inactive; Rab9 promoter act: inconclusive; ELG1 genotox: inconclusive; SMN2 splice enh: inactive[1.84 µM]; FLuc counter: 4.78µM; NPC1 promoter act: inactive

What do the screens show for `Cc1nc2ccccc2n1CCCOc1ccccc1`?
Luc counter: inactive; Rab9 promoter act: inactive; ELG1 genotox: inactive; SMN2 splice enh: inactive; FLuc counter: 11µM; NPC1 promoter act: inactive

How did COc1ccccc1C(=O)Nc1cccc(-c2cn3ccsc3n2)c1 do in these assays?
Luc counter: inactive; Rab9 promoter act: inactive; ELG1 genotox: inactive; SMN2 splice enh: inactive; FLuc counter: 4.3µM; NPC1 promoter act: inactive

How did CSc1nnc(-c2ccccc2N=Cc2c(C)[nH]n(-c3ccccc3)c2=O)c(=O)[nH]1 do in these assays?
Luc counter: inactive; Rab9 promoter act: inactive; ELG1 genotox: inactive; SMN2 splice enh: inactive; FLuc counter: inactive; NPC1 promoter act: inactive

Results for O=C(NCc1ccco1)c1cnc2sccn2c1=O ?
Luc counter: inactive; Rab9 promoter act: inactive; ELG1 genotox: inactive; SMN2 splice enh: inactive; FLuc counter: inactive; NPC1 promoter act: inactive

Results for CCCCOC(=O)Nc1ccc(N(C)C)cc1 ?
Luc counter: inactive; Rab9 promoter act: 2.82µM; ELG1 genotox: 9.2µM; SMN2 splice enh: 11.2µM; FLuc counter: 3.01µM; NPC1 promoter act: 3.98µM

What do the screens show for `CCCN1C(=O)CC(c2ccco2)Sc2ccccc21` (centres undefined)?
Luc counter: inactive; Rab9 promoter act: inactive; ELG1 genotox: inactive; SMN2 splice enh: inactive; FLuc counter: inactive; NPC1 promoter act: inactive

How did COc1ccc(F)cc1S(=O)(=O)N1CCCN(S(=O)(=O)c2cc(F)ccc2OC)CC1 do in these assays?
Luc counter: inactive; Rab9 promoter act: inactive; ELG1 genotox: inactive; SMN2 splice enh: inactive; FLuc counter: inactive[2.3 µM]; NPC1 promoter act: inactive

Results for Cc1cccc(-c2nc(SCC(=O)Nc3ccc4c(c3)OCCO4)c(-c3ccccc3)[nH]2)c1 ?
SMN2 splice enh: inactive; FLuc counter: 8.49µM

What do the screens show for `COC(=O)CCC(=O)c1oc2ccccc2c1NC(=O)CCCN1C(=O)c2ccccc2C1=O`?
Luc counter: inactive; Rab9 promoter act: inactive; ELG1 genotox: inactive; SMN2 splice enh: inactive; FLuc counter: inactive; NPC1 promoter act: inactive

What do the screens show for `CCOc1ccc(NC(=O)c2oc3ccccc3c2NC(=O)c2cc(C)cc(C)c2)cc1`?
SMN2 splice enh: inactive; FLuc counter: inactive
